Among the data in paper PMC8384837, “Expanding the binding specificity for RNA recognition by a PUF domain” are binding signal values, retold here.

In the assay the target is PUM1 PUF domain R5-ERA (Homo sapiens, UniProt Q14671 828-1176, C1007E;Q1011A). Nature of the assay: yeast three-hybrid, YBZ-1, SC-Leu-His + 0.5 mM 3-AT, 4 days. Particulars: tags: N-Gal4 AD-HA kept; label: inside an RPR1-promoter hybrid RNA with tandem MS2 sites; ssRNA. The method in brief: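 Repeat regions from input (SC-Leu) and selection (SC-Leu-His + 0.5 mM 3-AT) plates were PCR-amplified and Illumina-sequenced after four days of growth. The cells were strain YBZ-1 with a LexA–MS2 coat fusion and a HIS3 reporter, co-expressing Pumilio-1 PUF domain libraries and matching RNA elements from a centromeric plasmid. The interaction score is the log change in variant frequency from input to selection, taken in log2 with a pseudocount of 1 for absent variants.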
Consider “GGCUAGAACUAGUGGAUCCCCCGGCGCCCGGCGGCUCGAGCCCGGGUAAGUGUCAAUAGUCUGCAUGCCGCCGGGCGCCAUGCCUGCAGGUCGACUCUAGAAAACAUG”, for which the binding signal is 0.84 log2 enrichment (interaction score).

For the sequence “GGCUAGAACUAGUGGAUCCCCCGGCGCCCGGCGGCUCGAGCCCGGGUAAGUGUGAAUAGUCUGCAUGCCGCCGGGCGCCAUGCCUGCAGGUCGACUCUAGAAAACAUG”, the binding signal is 2.24 log2 enrichment (interaction score).

On to “GGCUAGAACUAGUGGAUCCCCCGGCGCCCGGCGGCUCGAGCCCGGGUAAGUGUAAAUAGUCUGCAUGCCGCCGGGCGCCAUGCCUGCAGGUCGACUCUAGAAAACAUG”, for which the binding signal was 3.08 log2 enrichment (interaction score).

Turning to “GGCUAGAACUAGUGGAUCCCCCGGCGCCCGGCGGCUCGAGCCCGGGUAAGUGUUAAUAGUCUGCAUGCCGCCGGGCGCCAUGCCUGCAGGUCGACUCUAGAAAACAUG”, the binding signal is 1.72 log2 enrichment (interaction score).
